{"source": "PubChem BioAssay (NCATS)", "note": "Results filed as inconclusive are left out. Activity calls are given as the source filed them. The call rests on the fitted dose curve; in most records, active means well fitted cell-killing curve with a large enough effect; inconclusive means small, poorly fitted or top-dose-only effect, or effect the other way; inactive means no such curve, though single readings can be large or run the other way. Potency means the concentration at half of the fitted maximal effect.", "data": [{"test": "Quantitative High-Throughput drug screen in 47 multiple myeloma cell lines against the NCATS MIPE library collection: INA6_PLB cell viability assay (AID 1918965; further: nearly all actives have a fitted effect of over 55% in size)", "conditions": "INA6 myeloma viability, CellTiter-Glo ATP luminescence, 48 h; series mostly up to 45.8 µM", "procedure,_shortened": "(§1)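 We plated 500 myeloma cells per well, pinned in MIPE 4.0 compounds, and incubated for 48 hours at 37C. ATP was then quantified with CellTiter-Glo, with DMSO and media-only wells defining 100% and 0%.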", "values": [{"smiles": "C=CCn1c(=O)c2cnc(Nc3ccc(N4CCN(C)CC4)cc3)nc2n1-c1cccc(C(C)(C)O)n1", "Potency": "526 nM (active)"}, {"smiles": "CNC(=O)c1cc(Oc2ccc(NC(=O)Nc3cc(C(C)(C)C)nn3-c3ccc4ncccc4c3)c(F)c2)ccn1", "Potency": "3320 nM (active)"}, {"smiles": "O=C(O)C1(Cc2cccc(Nc3nccs3)n2)CCC(Oc2cccc(Cl)c2F)CC1", "note": "(stereo not given)", "Potency": "235 nM (active)"}, {"smiles": "COc1cc(C(=O)NS(=O)(=O)c2ccccc2C)ccc1Cc1cn(C)c2ccc(NC(=O)OC3CCCC3)cc12", "Potency": "10500 nM (active)"}, {"smiles": "O=C(Nc1cn[nH]c1-c1nc2ccc(CN3CCOCC3)cc2[nH]1)NC1CC1", "Potency": "148 nM (active)"}, {"smiles": "COC(=O)Nc1ccc(-c2nc(N3CCOCC3)c3cnn(C4CCN(Cc5cccnc5)CC4)c3n2)cc1", "Potency": "46.9 nM (active)"}, {"smiles": "Cc1[nH]c2ccccc2c1CCNCc1ccc(C=CC(=O)NO)cc1", "Potency": "13.2 nM (active)"}, {"smiles": "C[C@@H]1COC(Nc2ccc3ncnc(Nc4ccc(OCc5nccs5)c(Cl)c4)c3c2)=N1", "Potency": "4690 nM (active)"}, {"smiles": "COC(=O)[C@]12CCC(C)(C)C[C@@H]1[C@@H]1C(=O)C=C3[C@@]4(C)C=C(C#N)C(=O)C(C)(C)[C@@H]4CC[C@@]3(C)[C@]1(C)CC2", "Potency": "59 nM (active)"}, {"smiles": "Cc1cc(CN2CCN(c3c(Br)cnc4nc(-c5ccc(N6CCN(C)CC6)cc5)[nH]c34)CC2)no1", "Potency": "2640 nM (active)"}, {"smiles": "NC1(Cc2ccc(Cl)cc2)CCN(c2ncnc3[nH]ccc23)CC1", "Potency": "3720 nM (active)"}, {"smiles": "CCCCN1CCC(CNC(=O)c2c3n(c4ccccc24)CCCO3)CC1", "Potency": "16600 nM (active)"}, {"smiles": "Cc1c(CN2CCN(S(C)(=O)=O)CC2)sc2c(N3CCOCC3)nc(-c3cnc(N)nc3)nc12", "Potency": "264 nM (active)"}, {"smiles": "CN1CCN(c2ccc3nc(-c4c(N)c5c(F)cccc5[nH]c4=O)[nH]c3c2)CC1", "Potency": "1320 nM (active)"}, {"smiles": "COc1cc2c(Oc3ccc4[nH]c(C)cc4c3F)ncnc2cc1OCCCN1CCCC1", "Potency": "9350 nM (active)"}, {"smiles": "O=c1[nH]nc(Sc2ncc([N+](=O)[O-])s2)n1-c1ccc2c(c1)OCCO2", "Potency": "1180 nM (active)"}, {"smiles": "CC=C1NC(=O)[C@H]2CSSCCC=C[C@H](CC(=O)N[C@H](C(C)C)C(=O)N2)OC(=O)[C@H](C(C)C)NC1=O", "Potency": "13.2 nM (active)"}, {"smiles": "CCC[C@H](NC(=O)C(C#N)=Cc1cccc(Br)n1)c1ccccc1", "Potency": "1320 nM (active)"}]}, {"test": "Quantitative High-Throughput drug screen in 47 multiple myeloma cell lines against the NCATS MIPE library collection: JJN3_DSMZ cell viability assay (AID 1918966)", "conditions": "JJN3 myeloma cells viability, CellTiter-Glo ATP, 48 h; series mostly up to 45.8 µM", "procedure,_shortened": "as §1", "values": [{"smiles": "C[C@@]12O[C@@H](C[C@]1(O)CO)n1c3ccccc3c3c4c(c5c6ccccc6n2c5c31)CNC4=O", "Potency": "418 nM (active)"}, {"smiles": "CN1CC[C@@H](c2c(O)cc(O)c3c(=O)cc(-c4ccccc4Cl)oc23)[C@@H](O)C1", "Potency": "74.3 nM (active)"}, {"smiles": "Nc1nccc(Oc2ccc(NC(=O)c3c[nH]cc(-c4ccc(F)cc4)c3=O)cc2F)c1Cl", "Potency": "20900 nM (active)"}, {"smiles": "CNC(=O)c1c(F)cccc1Nc1nc(Nc2cc3c(cc2OC)CCN3C(=O)CN(C)C)nc2[nH]ccc12", "Potency": "6620 nM (active)"}, {"smiles": "Cc1nc(Nc2n[nH]c3c2CN(C(=O)N[C@H](CN(C)C)c2ccccc2)C3(C)C)c2sccc2n1", "Potency": "4180 nM (active)"}, {"smiles": "COc1cc(=C2C=c3ccccc3=N2)[nH]c1=Cc1[nH]c(C)cc1C", "Potency": "1870 nM (active)"}, {"smiles": "CC[C@H]1CN2CCc3cc(OC)c(OC)cc3[C@H]2C[C@@H]1C[C@@H]1NCCc2cc(OC)c(OC)cc21", "Potency": "209 nM (active)"}, {"smiles": "OCc1ccc(-c2ccc(-c3ccc(CO)s3)o2)s1", "Potency": "16600 nM (active)"}, {"smiles": "Cn1cc(-c2[nH]c3cc(NC(=O)[C@H](N)C4CCCCC4)cc4c3c2C=NNC4=O)cn1", "Potency": "662 nM (active)"}, {"smiles": "Nc1nc(Nc2ccc(S(N)(=O)=O)cc2)nn1C(=O)c1c(F)cccc1F", "Potency": "5260 nM (active)"}, {"smiles": "O=C(NCCCNc1nc(Nc2cccc(NC(=O)N3CCCC3)c2)ncc1I)c1cccs1", "Potency": "16600 nM (active)"}, {"smiles": "CC(C)(C)OC(=O)Nc1ccc(-c2cc(C(=O)NCCCCCCC(=O)NO)no2)cc1", "Potency": "2350 nM (active)"}, {"smiles": "C=CCn1c(=O)c2cnc(Nc3ccc(N4CCN(C)CC4)cc3)nc2n1-c1cccc(C(C)(C)O)n1", "Potency": "743 nM (active)"}, {"smiles": "CNC(=O)c1cc(Oc2ccc(NC(=O)Nc3cc(C(C)(C)C)nn3-c3ccc4ncccc4c3)c(F)c2)ccn1", "Potency": "2960 nM (active)"}, {"smiles": "O=C(O)C1(Cc2cccc(Nc3nccs3)n2)CCC(Oc2cccc(Cl)c2F)CC1", "note": "(stereo not given)", "Potency": "inactive"}, {"smiles": "O=C(Nc1cn[nH]c1-c1nc2ccc(CN3CCOCC3)cc2[nH]1)NC1CC1", "Potency": "1870 nM (active)"}, {"smiles": "COC(=O)Nc1ccc(-c2nc(N3CCOCC3)c3cnn(C4CCN(Cc5cccnc5)CC4)c3n2)cc1", "Potency": "743 nM (active)"}, {"smiles": "Cc1[nH]c2ccccc2c1CCNCc1ccc(C=CC(=O)NO)cc1", "Potency": "93.5 nM (active)"}, {"smiles": "COC(=O)[C@]12CCC(C)(C)C[C@@H]1[C@@H]1C(=O)C=C3[C@@]4(C)C=C(C#N)C(=O)C(C)(C)[C@@H]4CC[C@@]3(C)[C@]1(C)CC2", "Potency": "526 nM (active)"}, {"smiles": "Cc1cc(CN2CCN(c3c(Br)cnc4nc(-c5ccc(N6CCN(C)CC6)cc5)[nH]c34)CC2)no1", "Potency": "10500 nM (active)"}, {"smiles": "CCCCN1CCC(CNC(=O)c2c3n(c4ccccc24)CCCO3)CC1", "Potency": "2090 nM (active)"}, {"smiles": "Cc1c(CN2CCN(S(C)(=O)=O)CC2)sc2c(N3CCOCC3)nc(-c3cnc(N)nc3)nc12", "Potency": "46.9 nM (active)"}, {"smiles": "CN1CCN(c2ccc3nc(-c4c(N)c5c(F)cccc5[nH]c4=O)[nH]c3c2)CC1", "Potency": "20900 nM (active)"}, {"smiles": "COc1cc2c(Oc3ccc4[nH]c(C)cc4c3F)ncnc2cc1OCCCN1CCCC1", "Potency": "20900 nM (active)"}, {"smiles": "O=c1[nH]nc(Sc2ncc([N+](=O)[O-])s2)n1-c1ccc2c(c1)OCCO2", "Potency": "2090 nM (active)"}, {"smiles": "CC=C1NC(=O)[C@H]2CSSCCC=C[C@H](CC(=O)N[C@H](C(C)C)C(=O)N2)OC(=O)[C@H](C(C)C)NC1=O", "Potency": "41.8 nM (active)"}, {"smiles": "CCC[C@H](NC(=O)C(C#N)=Cc1cccc(Br)n1)c1ccccc1", "Potency": "2090 nM (active)"}]}]}
